Assay results published in PubChem BioAssay (NCI).
About 79,000 compounds went through this panel and 15% of them were active in at least one assay; those are over-represented in the sample as a whole. Unmarked numbers belong to inactive results. Calls of active or inactive are those of the source. Rule as the data show it: active = growth inhibition above about 70%; inactive = the rest.

Experiments:
[1] = NCI Yeast Anticancer Drug Screen. Data for the rad52 strain (AID 147);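 also: 0% = growth of vehicle-treated control cultures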; conditions: S. cerevisiae rad52 mutant growth inhibition, hits give high values
In short: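 Growth of repair-deficient yeast cells was compared between compound-treated and vehicle-treated cultures to give percent inhibition.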

[2] = NCI Yeast Anticancer Drug Screen. Data for the wt1 strain (AID 149);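 also: 0% = growth of vehicle-treated wt1 cultures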; conditions: S. cerevisiae wt1 strain (SPY 50644) growth inhibition, hits give high values
In short: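 Yeast wt1 strain exposed to compounds; growth inhibition measured relative to vehicle-treated controls.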

[3] = NCI Yeast Anticancer Drug Screen. Data for the rad50EPP+ strain (AID 151);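 also: 0% = growth of vehicle-treated control cultures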; conditions: S. cerevisiae rad50 mutant strain, hits give high values
In short: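 Measured: growth inhibition of rad50EPP+ yeast. Reference: vehicle-treated controls. Screen uses strains with defined genetic alterations in DNA damage repair or cell cycle control.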

[4] = NCI Yeast Anticancer Drug Screen. Data for the mgt1 strain (AID 153); conditions: S. cerevisiae mgt1 mutant growth inhibition, hits give high values
In short: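 Compounds were applied to mgt1 mutant yeast, and growth was then compared against vehicle-treated control cultures to give percent inhibition.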

[5] = NCI Yeast Anticancer Drug Screen. Data for the rad50 strain (AID 155);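 also: 0% = growth of vehicle-only cultures of the same strain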; conditions: S. cerevisiae rad50 strain growth inhibition, hits give high values
In short: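 Yeast carrying a defined DNA repair defect were exposed to test compounds, and growth was compared with vehicle-treated controls to give percent inhibition.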

[6] = NCI Yeast Anticancer Drug Screen. Data for the mec2-1 strain (AID 157); conditions: S. cerevisiae mec2-1 strain, hits give high values
In short: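 Compounds were applied to mec2-1 yeast cells. Their growth was then compared with that of vehicle-treated cultures to give growth inhibition.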

[7] = NCI Yeast Anticancer Drug Screen. Data for the rad14 strain (AID 159);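 also: 0% = growth of vehicle-treated control cultures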; conditions: S. cerevisiae rad14 strain growth inhibition, hits give high values
In short: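 Yeast cells carrying a defined DNA-repair defect were exposed to compounds, and growth inhibition was calculated relative to vehicle-treated control cultures.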

[8] = NCI Yeast Anticancer Drug Screen. Data for the sgs1 mgt1 strain (AID 161);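 also: 0% = growth of cultures given vehicle only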; conditions: S. cerevisiae sgs1 mgt1 strain, hits give high values
In short: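 This yeast growth screen uses a strain with defined DNA-repair lesions; compound-treated growth is compared with vehicle-treated growth.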

[9] = NCI Yeast Anticancer Drug Screen. Data for the CLN2oe strain (AID 163);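 also: 0% = growth of vehicle-only control cultures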; conditions: S. cerevisiae CLN2oe strain, hits give high values
In short: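 Cells of an engineered yeast line with disturbed cell-cycle regulation are treated with compound. Inhibition of growth is then calculated relative to the vehicle-treated reference.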

[10] = NCI Yeast Anticancer Drug Screen. Data for the cln2 rad14 strain (AID 165);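 also: 0% = growth equal to vehicle treated cultures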; conditions: S. cerevisiae cln2 rad14 strain, hits give high values
In short: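 Strain: cln2 rad14 yeast, altered in cell cycle control and DNA damage repair. Read-out: growth inhibition vs vehicle.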

[11] = NCI Yeast Anticancer Drug Screen. Data for the bub3 strain (AID 167); conditions: S. cerevisiae bub3 mutant strain, hits give high values
In short: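 Compounds were applied to a genetically altered yeast strain carrying a cell-cycle control defect. Growth inhibition was scored against vehicle-treated controls.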

[12] = NCI Yeast Anticancer Drug Screen. Data for the wt2 strain (AID 169);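 also: 0% = growth of vehicle-treated yeast cultures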; conditions: S. cerevisiae wt2 strain growth inhibition, hits give high values
In short: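 Growth of compound-treated yeast is measured and expressed as inhibition relative to vehicle-only controls.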

[13] = NCI Yeast Anticancer Drug Screen. Data for the mlh1 strain (AID 171);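 also: 0% = growth of vehicle-treated control cultures of the same strain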; conditions: S. cerevisiae mlh1 strain growth inhibition, hits give high values
In short: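 Test agents were incubated with yeast bearing a defined DNA damage repair or cell cycle control alteration; values are growth inhibition normalised to vehicle-treated cultures.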

[14] = NCI Yeast Anticancer Drug Screen. Data for the sgs1 strain (AID 173);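 also: 0% = growth of vehicle-only control cultures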; conditions: S. cerevisiae sgs1 mutant, hits give high values
In short: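 Strain with an altered DNA repair or cell cycle pathway exposed to compound. Growth then measured. Value = inhibition versus vehicle control.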

[15] = NCI Yeast Anticancer Drug Screen. Data for the mlh1 rad18 strain (AID 175); conditions: S. cerevisiae mlh1 rad18 strain growth inhibition, hits give high values
In short: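 A repair-deficient yeast strain is exposed to test compound, and growth is scored relative to vehicle-treated controls.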

[16] = NCI Yeast Anticancer Drug Screen. Data for the rad18 strain (AID 177); conditions: S. cerevisiae rad18 mutant growth inhibition, hits give high values
In short: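 DNA-repair-defective yeast; compound treatment; growth inhibition scored against vehicle.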

[17] = at 5.0 µM (retest, dose inferred, filed as 0.5)
[18] = at 50.0 µM (retest, dose inferred, filed as 5.0)

Structure (SMILES): CC(C)(N=Nc1ccc(Cl)cc1)[N+](=O)[O-]
- growth inhibition ([1]; at 1.2 µM): 17%
- growth inhibition ([1]; at 3.7 µM): 27%
- growth inhibition ([1]; at 11.0 µM): 90% (active)
- growth inhibition ([1]; at 33.0 µM): 97% (active)
- growth inhibition ([1]; at 100.0 µM): 97% (active)
- growth inhibition ([2]; at 1.2 µM): 10%
- growth inhibition ([2]; at 3.7 µM): 12%
- growth inhibition ([2]; at 11.0 µM): 68%
- growth inhibition ([2]; at 33.0 µM): 98% (active)
- growth inhibition ([2]; at 100.0 µM): 98% (active)
- growth inhibition ([3]; at 1.2 µM): 13%
- growth inhibition ([3]; at 3.7 µM): 17%
- growth inhibition ([3]; at 11.0 µM): 60%
- growth inhibition ([3]; at 33.0 µM): 90% (active)
- growth inhibition ([3]; at 100.0 µM): 96% (active)
- growth inhibition ([4]; at 1.2 µM): 12%
- growth inhibition ([4]; at 3.7 µM): 22%
- growth inhibition ([4]; at 11.0 µM): 79% (active)
- growth inhibition ([4]; at 33.0 µM): 98% (active)
- growth inhibition ([4]; at 100.0 µM): 99% (active)
- growth inhibition ([5]; at 1.2 µM): 15%
- growth inhibition ([5]; at 3.7 µM): 35%
- growth inhibition [5, 17]: 47%
- growth inhibition ([5]; at 11.0 µM): 93% (active)
- growth inhibition ([5]; at 33.0 µM): 98% (active)
- growth inhibition [5, 18]: 98% (active)
- growth inhibition ([5]; at 50.0 µM): 99% (active)
- growth inhibition ([5]; at 100.0 µM): 98% (active)
- growth inhibition ([6]; at 1.2 µM): -1%
- growth inhibition ([6]; at 3.7 µM): 9%
- growth inhibition [6, 17]: 28%
- growth inhibition ([6]; at 11.0 µM): 64%
- growth inhibition ([6]; at 33.0 µM): 98% (active)
- growth inhibition [6, 18]: 99% (active)
- growth inhibition ([6]; at 50.0 µM): 98.9% (active)
- growth inhibition ([6]; at 100.0 µM): 98% (active)
- growth inhibition ([7]; at 1.2 µM): 16%
- growth inhibition ([7]; at 3.7 µM): 21%
- growth inhibition ([7]; at 11.0 µM): 76% (active)
- growth inhibition ([7]; at 33.0 µM): 97% (active)
- growth inhibition ([7]; at 100.0 µM): 97% (active)
- growth inhibition [8, 17]: 35%
- growth inhibition [8, 18]: 98% (active)
- growth inhibition ([8]; at 50.0 µM): 98.7% (active)
- growth inhibition ([9]; at 1.2 µM): 14%
- growth inhibition ([9]; at 3.7 µM): 19%
- growth inhibition ([9]; at 11.0 µM): 83% (active)
- growth inhibition ([9]; at 33.0 µM): 97% (active)
- growth inhibition ([9]; at 100.0 µM): 98% (active)
- growth inhibition [10, 17]: -1%
- growth inhibition [10, 18]: 98% (active)
- growth inhibition ([10]; at 50.0 µM): 98.5% (active)
- growth inhibition ([11]; at 1.2 µM): 19%
- growth inhibition ([11]; at 3.7 µM): 18%
- growth inhibition [11, 17]: 27%
- growth inhibition ([11]; at 11.0 µM): 82% (active)
- growth inhibition ([11]; at 33.0 µM): 97% (active)
- growth inhibition [11, 18]: 99% (active)
- growth inhibition ([11]; at 50.0 µM): 99% (active)
- growth inhibition ([11]; at 100.0 µM): 98% (active)
- growth inhibition ([12]; at 1.2 µM): 12%
- growth inhibition ([12]; at 3.7 µM): 15%
- growth inhibition ([12]; at 11.0 µM): 88% (active)
- growth inhibition ([12]; at 33.0 µM): 98% (active)
- growth inhibition ([12]; at 100.0 µM): 98% (active)
- growth inhibition ([13]; at 1.2 µM): 3%
- growth inhibition ([13]; at 3.7 µM): 11%
- growth inhibition ([13]; at 11.0 µM): 77% (active)
- growth inhibition ([13]; at 33.0 µM): 98% (active)
- growth inhibition ([13]; at 100.0 µM): 99% (active)
- growth inhibition ([14]; at 1.2 µM): 11%
- growth inhibition ([14]; at 3.7 µM): 19%
- growth inhibition ([14]; at 11.0 µM): 95% (active)
- growth inhibition ([14]; at 33.0 µM): 98% (active)
- growth inhibition ([14]; at 100.0 µM): 98% (active)
- growth inhibition [15, 17]: 47%
- growth inhibition [15, 18]: 98% (active)
- growth inhibition ([15]; at 50.0 µM): 98.7% (active)
- growth inhibition ([16]; at 1.2 µM): 15%
- growth inhibition ([16]; at 3.7 µM): 23%
- growth inhibition ([16]; at 11.0 µM): 94% (active)
- growth inhibition ([16]; at 33.0 µM): 98% (active)
- growth inhibition ([16]; at 100.0 µM): 96% (active)
